# Data as given in PubChem BioAssay.
# The source made the active and inactive calls.
# What was measured:
# [1] = tested on: PRMT1 (protein arginine N-methyltransferase 1); test: small molecules binding arginine methyltransferase PRMT1 – biochemical, small-molecule microarray, 635 nm fluorescence, primary screen (AID 1088); conditions: higher = more signal;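 also: binding of Prmt1 protein to compounds spotted on small-molecule microarray slides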
# [2] = growth effects on S. cerevisiae YJM789 – YJM789 clinical isolate, OD600, 24 h, basal, primary screen (AID 1089); conditions: higher = more signal, called active from +8 up or from −8 down;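 also: growth of clinical yeast isolate S. cerevisiae YJM 789 seeded 1000 cells per well; test concentration not given here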
# [3] = S. pombe growth modifiers, basal conditions – strain 972, OD600, 24 h, no modulator, primary screen (AID 1090);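 also: basal condition with compound alone and no growth modifier present; test concentration not given here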; conditions: S. pombe 972 growth, higher = more signal, called active from +8 up or from −8 down
# [4] = budding yeast growth modifiers under rapamycin – strain BY4716, OD600, 96 h, primary screen (AID 1091); also: test concentration not given here; conditions: S. cerevisiae BY4716 + rapamycin, higher = more signal, called active from +8 up or from −8 down
# [5] = target: Torsin-1A-interacting protein 2 (Homo sapiens) (UniProt Q8NFQ8); test: small molecules binding lysate-expressed LULL1 – cell lysate, human LULL1 lysate, 635/667 nm fluorescence, primary screen (AID 1092); conditions: small-molecule microarray, hLULL1 lysate binding, 635 nm fluorescence; higher = more signal;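 also: probe is lysate of COS7 cells overexpressing human LULL1; score merges per-feature 667 nm fluorescence with signal-to-noise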
# Sequence of Torsin-1A-interacting protein 2 (Homo sapiens) (Q8NFQ8 whole entry, looked up): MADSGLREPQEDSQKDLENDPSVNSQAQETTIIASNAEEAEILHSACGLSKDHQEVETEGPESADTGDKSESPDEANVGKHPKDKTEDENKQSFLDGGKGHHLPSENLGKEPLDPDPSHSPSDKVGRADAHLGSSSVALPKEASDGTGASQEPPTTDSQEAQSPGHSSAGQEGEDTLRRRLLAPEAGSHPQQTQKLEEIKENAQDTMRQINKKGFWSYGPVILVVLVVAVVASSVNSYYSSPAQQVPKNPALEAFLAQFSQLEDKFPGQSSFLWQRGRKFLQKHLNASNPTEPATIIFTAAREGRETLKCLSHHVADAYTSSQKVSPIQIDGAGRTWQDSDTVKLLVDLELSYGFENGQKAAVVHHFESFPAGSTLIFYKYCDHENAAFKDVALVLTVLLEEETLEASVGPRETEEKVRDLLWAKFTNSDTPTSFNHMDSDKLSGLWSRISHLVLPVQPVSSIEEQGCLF
# [6] = optical density change of DRC41 E. coli – strain DRC41, OD650, 24 h, E. coli filamentation project, primary screen (AID 1093);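 also: MC1000 strain lacking acrAB efflux and sulA so SOS filamentation is blocked; test concentration not given here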; conditions: E. coli DRC41 growth, higher = more signal, called active from +8 up or from −8 down
# [7] = probe aLefty2 binding to arrayed compounds – biochemical, biotinylated probe, 635/667 nm fluorescence, primary screen (AID 1094); conditions: small-molecule microarray, higher = more signal;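 also: score merges spot fluorescence near 667 nm with spot signal-to-noise ratio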
# [8] = tested on: Noggin (protein binding on small-molecule microarray); test: small molecules binding Noggin protein – biochemical, 635/667 nm fluorescence, primary screen (AID 1095); conditions: 635 nm fluorescence, higher = more signal;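 also: score merges 667 nm feature fluorescence with signal to noise over triplicate slides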
# [9] = target: Neurogenic locus notch homolog protein 3 (Homo sapiens) (UniProt Q9UM47); test: small molecules binding NOTCH3 protein – biochemical, 635/667 nm fluorescence, primary screen (AID 1096); conditions: small-molecule microarray, 635 nm fluorescence, higher = more signal
# Sequence of Neurogenic locus notch homolog protein 3 (Homo sapiens) (Q9UM47 whole entry, looked up): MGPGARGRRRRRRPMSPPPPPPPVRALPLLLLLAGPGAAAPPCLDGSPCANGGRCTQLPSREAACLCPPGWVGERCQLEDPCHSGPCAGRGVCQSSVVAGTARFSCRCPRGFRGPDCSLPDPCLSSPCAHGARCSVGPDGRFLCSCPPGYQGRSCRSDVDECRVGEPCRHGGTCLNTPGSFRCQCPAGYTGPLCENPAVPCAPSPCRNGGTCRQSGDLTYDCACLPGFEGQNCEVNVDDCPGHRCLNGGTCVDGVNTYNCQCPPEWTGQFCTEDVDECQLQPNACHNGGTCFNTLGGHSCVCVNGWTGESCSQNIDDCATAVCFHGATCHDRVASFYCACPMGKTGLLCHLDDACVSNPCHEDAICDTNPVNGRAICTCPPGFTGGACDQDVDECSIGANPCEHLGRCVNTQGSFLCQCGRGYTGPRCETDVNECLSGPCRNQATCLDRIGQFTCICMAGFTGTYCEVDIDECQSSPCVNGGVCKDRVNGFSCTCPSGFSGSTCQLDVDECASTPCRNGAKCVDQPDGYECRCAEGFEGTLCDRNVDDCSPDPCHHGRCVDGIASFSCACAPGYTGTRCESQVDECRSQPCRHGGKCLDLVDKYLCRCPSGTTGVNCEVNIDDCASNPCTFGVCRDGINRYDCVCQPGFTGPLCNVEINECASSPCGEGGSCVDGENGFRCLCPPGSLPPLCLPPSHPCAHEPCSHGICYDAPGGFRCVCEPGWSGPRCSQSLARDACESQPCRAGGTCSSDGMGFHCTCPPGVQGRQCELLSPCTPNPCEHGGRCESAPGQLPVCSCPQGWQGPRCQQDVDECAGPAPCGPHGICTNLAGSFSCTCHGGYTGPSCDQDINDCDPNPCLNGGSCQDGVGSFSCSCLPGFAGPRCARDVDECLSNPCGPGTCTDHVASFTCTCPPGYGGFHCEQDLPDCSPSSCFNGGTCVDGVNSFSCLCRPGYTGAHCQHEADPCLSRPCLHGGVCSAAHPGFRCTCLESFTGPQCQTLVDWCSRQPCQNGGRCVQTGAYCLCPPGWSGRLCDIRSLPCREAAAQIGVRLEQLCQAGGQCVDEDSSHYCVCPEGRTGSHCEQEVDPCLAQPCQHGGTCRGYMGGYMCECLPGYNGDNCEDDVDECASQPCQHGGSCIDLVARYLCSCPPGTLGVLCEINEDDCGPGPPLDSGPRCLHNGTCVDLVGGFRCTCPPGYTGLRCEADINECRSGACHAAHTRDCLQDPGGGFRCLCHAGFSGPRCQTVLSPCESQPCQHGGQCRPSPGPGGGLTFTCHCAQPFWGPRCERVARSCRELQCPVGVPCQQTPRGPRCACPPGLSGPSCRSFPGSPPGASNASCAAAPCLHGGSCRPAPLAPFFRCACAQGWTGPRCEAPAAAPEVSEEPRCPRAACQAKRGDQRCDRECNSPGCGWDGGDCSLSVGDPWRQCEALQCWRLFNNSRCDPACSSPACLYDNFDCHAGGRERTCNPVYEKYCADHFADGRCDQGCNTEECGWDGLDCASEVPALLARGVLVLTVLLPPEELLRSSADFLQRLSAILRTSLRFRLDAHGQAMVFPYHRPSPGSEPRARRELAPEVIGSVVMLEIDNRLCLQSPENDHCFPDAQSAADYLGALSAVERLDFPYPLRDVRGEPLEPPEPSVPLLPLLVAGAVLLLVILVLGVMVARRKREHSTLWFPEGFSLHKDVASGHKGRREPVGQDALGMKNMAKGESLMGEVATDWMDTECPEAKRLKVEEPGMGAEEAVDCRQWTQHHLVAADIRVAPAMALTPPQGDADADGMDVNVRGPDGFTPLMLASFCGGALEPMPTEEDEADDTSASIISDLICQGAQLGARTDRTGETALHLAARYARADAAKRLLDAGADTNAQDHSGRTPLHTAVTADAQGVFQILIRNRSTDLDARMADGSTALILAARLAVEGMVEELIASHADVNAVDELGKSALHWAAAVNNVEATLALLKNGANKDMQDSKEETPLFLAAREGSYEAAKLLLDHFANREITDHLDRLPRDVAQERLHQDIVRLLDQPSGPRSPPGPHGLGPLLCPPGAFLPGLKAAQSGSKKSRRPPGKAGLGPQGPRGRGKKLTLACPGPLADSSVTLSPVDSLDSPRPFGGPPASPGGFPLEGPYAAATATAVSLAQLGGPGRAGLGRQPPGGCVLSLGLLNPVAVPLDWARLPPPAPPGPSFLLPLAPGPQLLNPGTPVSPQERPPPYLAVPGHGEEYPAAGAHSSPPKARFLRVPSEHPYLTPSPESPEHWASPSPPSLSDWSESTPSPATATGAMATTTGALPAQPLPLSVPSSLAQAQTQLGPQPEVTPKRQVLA
# [10] = probe aEGFR binding to arrayed compounds – biochemical, biotinylated probe, 635/667 nm fluorescence, primary screen (AID 1097); conditions: small-molecule microarray, higher = more signal;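 also: probe is a biotinylated anti-EGFR antibody binding compounds printed on slides; score combines fluorescence near 667 nm and signal to noise of each spot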
# [11] = tested on: Plasmodium falciparum Sir2 (PF13_0152, Sir2A); test: Plasmodium falciparum Sir2A binding compounds – biochemical, small-molecule microarray, 635 nm fluorescence, primary screen (AID 1098); conditions: fluorescence 635 nm, higher = more signal;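 also: score merges spot fluorescence intensity with its signal-to-noise ratio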
# [12] = probe aDKK1 binding to arrayed compounds – biochemical, biotinylated probe, 635/667 nm fluorescence, primary screen (AID 1099); conditions: small-molecule microarray, higher = more signal;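 also: score merges 667nm spot fluorescence with signal to noise across triplicate slides; reference of the scale not given here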
# [13] = probe aCHRDL2 binding to arrayed compounds – biochemical, biotinylated probe, 635/667 nm fluorescence, primary screen (AID 1100); conditions: small-molecule microarray, higher = more signal
# [14] = change in splice reporter luminescence, either direction, cell-based, HEK293, spliceosome inhibition project, primary screen (AID 1101); conditions: HEK293 splicing luciferase reporter, 24 h, higher = more signal, called active from +8 up or from −8 down;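 also: HEK293 cells carrying a splicing-competent luciferase reporter gene; test concentration not given here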
# [15] = target: Fibroblast growth factor 10 (Homo sapiens) (UniProt O15520); test: compounds binding fibroblast growth factor 10 – biochemical, small-molecule microarray, 635 nm fluorescence, primary screen (AID 1102); conditions: FGF10 binding, fluorescence 635 nm, higher = more signal
# Sequence of Fibroblast growth factor 10 (Homo sapiens) (O15520 whole entry, looked up): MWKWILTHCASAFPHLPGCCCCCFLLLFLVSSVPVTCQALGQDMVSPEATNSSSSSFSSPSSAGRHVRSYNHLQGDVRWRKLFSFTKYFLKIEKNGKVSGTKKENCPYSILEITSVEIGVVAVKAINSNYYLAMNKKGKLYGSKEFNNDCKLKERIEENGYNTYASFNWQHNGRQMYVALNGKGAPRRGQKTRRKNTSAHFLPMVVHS
# [16] = tested on: glycogen synthase kinase-3 (GSK3A per assay name; protocol says GSK3B); test: compounds binding glycogen synthase kinase-3 – biochemical, small-molecule microarray, 635 nm fluorescence, GSK3A, primary screen (AID 1103); conditions: fluorescence 635 nm, higher = more signal; also: the record names both GSK3A and GSK3B
# [17] = target: Epidermal growth factor receptor (Homo sapiens) (UniProt P00533); test: compounds binding epidermal growth factor receptor – biochemical, small-molecule microarray, 635 nm fluorescence, primary screen (AID 1104); conditions: EGFR binding, higher = more signal;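 also: score merges 667 nm emission intensity with spot signal to noise over triplicate slides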
# Sequence of Epidermal growth factor receptor (Homo sapiens) (P00533 whole entry, looked up): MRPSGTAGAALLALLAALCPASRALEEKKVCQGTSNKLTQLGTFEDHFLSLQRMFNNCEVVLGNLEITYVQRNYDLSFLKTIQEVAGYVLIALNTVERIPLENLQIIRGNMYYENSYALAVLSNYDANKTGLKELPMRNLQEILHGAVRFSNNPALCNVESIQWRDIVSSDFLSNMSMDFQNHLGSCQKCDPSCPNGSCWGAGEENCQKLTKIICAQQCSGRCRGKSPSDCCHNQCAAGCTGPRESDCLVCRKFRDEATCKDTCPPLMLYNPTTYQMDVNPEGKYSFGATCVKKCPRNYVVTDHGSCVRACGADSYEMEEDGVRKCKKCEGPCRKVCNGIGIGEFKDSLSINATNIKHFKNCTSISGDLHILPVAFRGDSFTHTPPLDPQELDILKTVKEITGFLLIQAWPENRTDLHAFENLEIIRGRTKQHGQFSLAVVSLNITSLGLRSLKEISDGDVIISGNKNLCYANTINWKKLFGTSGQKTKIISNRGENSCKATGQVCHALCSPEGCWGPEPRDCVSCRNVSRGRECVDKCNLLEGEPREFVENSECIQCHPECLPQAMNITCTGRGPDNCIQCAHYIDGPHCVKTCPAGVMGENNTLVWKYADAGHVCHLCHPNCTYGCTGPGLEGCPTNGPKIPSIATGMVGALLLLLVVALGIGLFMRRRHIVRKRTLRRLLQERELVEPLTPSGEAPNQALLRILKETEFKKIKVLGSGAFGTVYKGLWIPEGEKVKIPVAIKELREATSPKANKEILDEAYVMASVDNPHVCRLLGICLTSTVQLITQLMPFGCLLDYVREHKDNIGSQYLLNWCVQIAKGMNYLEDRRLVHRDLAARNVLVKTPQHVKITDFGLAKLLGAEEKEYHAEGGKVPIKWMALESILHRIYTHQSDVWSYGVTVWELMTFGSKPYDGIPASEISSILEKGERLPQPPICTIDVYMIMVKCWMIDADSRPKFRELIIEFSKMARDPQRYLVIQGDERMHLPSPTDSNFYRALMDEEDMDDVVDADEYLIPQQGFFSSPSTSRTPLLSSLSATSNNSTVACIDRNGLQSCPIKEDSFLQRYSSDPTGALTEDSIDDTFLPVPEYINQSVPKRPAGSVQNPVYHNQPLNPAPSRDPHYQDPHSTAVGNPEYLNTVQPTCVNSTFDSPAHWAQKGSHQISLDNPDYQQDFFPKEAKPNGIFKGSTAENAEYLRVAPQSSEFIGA
# [18] = target: Follistatin-related protein 3 (Homo sapiens) (UniProt O95633); test: compounds binding follistatin-related protein 3 – biochemical, small-molecule microarray, 635 nm fluorescence, primary screen (AID 1105); conditions: FSTL3 binding, higher = more signal;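 also: score merges emission near 667 nm and signal to noise per printed spot across three slides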
# Sequence of Follistatin-related protein 3 (Homo sapiens) (O95633 whole entry, looked up): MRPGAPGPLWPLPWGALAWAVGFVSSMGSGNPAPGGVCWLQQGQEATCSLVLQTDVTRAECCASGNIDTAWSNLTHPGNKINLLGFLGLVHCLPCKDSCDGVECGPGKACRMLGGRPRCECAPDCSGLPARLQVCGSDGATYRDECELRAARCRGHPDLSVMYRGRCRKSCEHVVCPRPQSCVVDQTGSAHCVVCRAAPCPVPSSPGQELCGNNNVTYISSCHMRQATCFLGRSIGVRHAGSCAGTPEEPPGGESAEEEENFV
# [19] = target: Dickkopf-related protein 1 (Homo sapiens) (UniProt O94907); test: small molecules binding DKK1 protein – biochemical, small-molecule microarray, 635 nm fluorescence scan, primary screen (AID 1106); conditions: higher = more signal;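 also: score merges emission near 667 nm with signal to noise over three replicate slides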
# Sequence of Dickkopf-related protein 1 (Homo sapiens) (O94907 whole entry, looked up): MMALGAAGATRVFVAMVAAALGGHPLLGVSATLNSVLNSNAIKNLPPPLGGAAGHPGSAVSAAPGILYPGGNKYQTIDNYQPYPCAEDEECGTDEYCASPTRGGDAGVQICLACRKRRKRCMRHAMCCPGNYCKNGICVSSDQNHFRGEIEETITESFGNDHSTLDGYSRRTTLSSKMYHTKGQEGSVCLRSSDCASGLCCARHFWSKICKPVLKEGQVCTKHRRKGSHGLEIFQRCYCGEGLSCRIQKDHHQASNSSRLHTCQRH
# [20] = tested on: Inhibin beta A chain (activin A); test: small molecules binding activin A – biochemical, small-molecule microarray, 635 nm fluorescence scan, primary screen (AID 1107); conditions: INHBA, higher = more signal;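 also: mouse activin A protein probed at 4.33 µg/mL on printed slides; score merges bound-protein fluorescence near 667 nm with spot signal-to-noise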
SMILES,composite z-score [1],z-score [2],z-score [3],z-score [4],composite z-score [5],z-score [6],composite z-score [7],composite z-score [8],composite z-score [9],composite z-score [10],composite z-score [11],composite z-score [12],composite z-score [13],z-score [14],composite z-score [15],composite z-score [16],composite z-score [17],composite z-score [18],composite z-score [19],composite z-score [20]
C=C1C(=O)C=C2CN(C(=O)c3ccccc3)[C@@](Cc3ccc(OC)cc3)(C(=O)OC)[C@@H]12,1.54,0.573 (inactive),1.85 (inactive),10.3 (active),3.85,-0.656 (inactive),0.68,0.232,1.01,0.146,1.14,1.18,1.18,-2.15 (inactive),1.38,0.681,0.369,1.37,-0.399,0.516
CCOC(=O)C[C@H]1[C@H](OC(=O)Cc2ccc3c(c2)OCO3)[C@@H](NC(=O)Cc2ccc(OC)cc2)c2cc(OCCCO)ccc2N1C(=O)Cc1ccc(OC)cc1,0.433,-0.449 (inactive),0.531 (inactive),-0.495 (inactive),1.3,0.503 (inactive),-0.0616,-0.102,0.194,-0.157,0.132,-0.0514,-0.178,-2.07 (inactive),0.205,0.157,-0.141,0.0597,-0.141,0.177
CC(C)C[C@H]1NC(=O)C([C@@H](C)OCc2ccccc2)NC(=O)[C@@]23C(=O)N[C@@H](Cc4ccccc4)C2[C@H](C)[C@@]2(C)O[C@H]2C3/C=C/C/C=C\CNC1=O (stereo not given in full),1.55,-0.099 (inactive),-1.21 (inactive),0.206 (inactive),2.01,-0.281 (inactive),0.039,0.697,1.1,0.138,0.884,-0.261,-0.493,-0.138 (inactive),1.03,1.12,0.583,1.47,0.917,1.24
O=C1O[C@@H](c2ccccc2)[C@@H](c2ccccc2)N2[C@@H](c3ccc(OCCO)cc3)[C@]3(C(=O)Nc4ccc(C#CC5(O)CCCCCC5)cc43)[C@@H](C(=O)O)[C@H]12,1.35,2.79 (inactive),-0.256 (inactive),0.757 (inactive),2.64,2.21 (inactive),-0.166,0.674,0.743,-0.0828,1.46,0.623,0.457,-0.702 (inactive),0.372,0.995,0.146,0.401,-0.0236,0.2
COC(=O)[C@@]1(Cc2ccccc2)[C@H]2c3cc(C(=O)N(C)C)n(Cc4ccc(C(F)(F)F)nc4)c3C[C@H]2CN1C(=O)c1ccccc1,0.644,1.06 (inactive),1.28 (inactive),1.67 (inactive),3.69,-0.755 (inactive),0.348,-0.498,1.03,0.228,1.52,1.17,1.24,-1.16 (inactive),1.08,1.12,-0.405,0.885,-0.547,0.822
CC(C)c1nc2cc(Br)ccc2c(=O)o1,-0.0152,-0.0363 (inactive),0.347 (inactive),-0.26 (inactive),2.97,0.501 (inactive),-0.0823,0.0534,0.567,-0.0535,0.338,0.444,-0.123,1.44 (inactive),0.755,1.02,0.397,0.523,0.359,-0.585
Cc1ccc(F)cc1S(=O)(=O)N[C@H]1CCN(Cc2ccc(OC(C)C)cc2)C1,1.48,-1.09 (inactive),-13.1 (active),-1.03 (inactive),1.17,-2.66 (inactive),-0.218,1.41,0.0527,-0.18,1.23,-0.322,-0.747,-0.24 (inactive),0.44,0.0619,-0.437,0.195,0.577,-0.22
O=C1C2C=CC(C(O)C3CCCCC3)N(n3cnnc3)C2C(=O)N1Cc1ccccc1 (stereo not given),1.51,-0.509 (inactive),0.266 (inactive),-0.98 (inactive),3.15,0.596 (inactive),0.145,0.915,1.06,0.0201,0.815,0.224,0.623,-1.3 (inactive),1.16,1.1,0.0887,1.21,-0.0435,1.13
CC(C)(C)N1CC=CC23O[C@@H]4C=CCCOC(=O)C4[C@H]2C(=O)N(CCCCCCO)[C@@H]3C1=O (stereo not given in full),0.647,-0.0623 (inactive),-0.563 (inactive),0.352 (inactive),3.16,-0.2 (inactive),-0.171,-0.679,0.123,-0.238,1.34,0.017,0.0876,0.416 (inactive),-0.0479,-0.404,-1.09,-0.63,-0.983,0.406
C=CC[C@@]12N=C(c3ccc(OCCCO)cc3)O[C@@H]1c1ccccc1N(CCC)C2=O,1.55,-1.01 (inactive),-2.42 (inactive),-0.71 (inactive),3.12,1.34 (inactive),0.219,0.916,1.07,-0.108,1.58,0.257,0.952,-0.457 (inactive),0.85,1.25,0.153,1.15,-0.0879,1.19
